Out of some 5,500 compounds screened, about 2,000 (36%) were called active. Not shown: some 18% with an inconclusive outcome. Cut-off read from the data, not from the text of the source: active = normalized growth mostly below about 0.91 (no sharp cut-off); inconclusive = no clear call, values can overlap the other calls; inactive = mostly above about 0.92. The list shows a part of the results.
Experiment: chemical genetic growth profiling, strain panel (AID 1159580);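 note: tested at 20 µM; growth read once vehicle control cultures reached saturation at 30 °C; 1 = growth at the plate median or of vehicle wells; lower values mean less growth of the strain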
Conditions: S. cerevisiae deletion strains, growth OD

Measured: normalized growth

Cc1nc(-c2ccc(S(=O)(=O)Nc3ccc(Br)cc3Cl)s2)cs1
active: locus YHR030C, strain SLT2, active compounds read low 0.575 | locus YLR113W, strain HOG1, active compounds read low 0.635 | locus YPL256C, strain CLN2, active compounds read low 0.672
inactive: locus YAR019C, strain CDC15, active compounds read low 0.936 | locus YBL105C, strain PKC1, active compounds read low 0.946 | locus YBR135W, strain CKS1, active compounds read low 0.953 | locus YBR136W, strain MEC1, active compounds read low 0.942 | locus YBR160W, strain CDC28, active compounds read low 0.959 | locus YDL017W, strain CDC7, active compounds read low 0.942 | locus YDL028C, strain MPS1, active compounds read low 0.957 | locus YDL101C, strain DUN1, active compounds read low 0.956 | locus YDL108W, strain KIN28, active compounds read low 0.961 | locus YDL132W, strain cdc53, active compounds read low 0.951 | locus YDL214C, strain PRR2, active compounds read low 0.888 | locus YDR052C, strain DBF4, active compounds read low 0.941 | locus YDR054C, strain cdc34, active compounds read low 0.928 | locus YDR226W, strain ADK1, active compounds read low 0.943 | locus YDR477W, strain SNF1, active compounds read low 0.858 | locus YER123W, strain YCK3, active compounds read low 0.904 | locus YER133W, strain GLC7, active compounds read low 0.867 | locus YFL009W, strain cdc4, active compounds read low 0.957 | locus YFL029C, strain CAK1, active compounds read low 0.953 | locus YFR003C, strain YPI1, active compounds read low 0.949 | locus YFR019W, strain FAB1, active compounds read low 0.923 | locus YFR028C, strain CDC14, active compounds read low 0.952 | locus YGR040W, strain KSS1, active compounds read low 0.868 | locus YGR052W, strain FMP48, active compounds read low 0.866 | locus YGR092W, strain DBF2, active compounds read low 0.877 | locus YHR079C, strain IRE1, active compounds read low 0.778 | locus YHR082C, strain KSP1, active compounds read low 0.943 | locus YHR205W, strain SCH9, active compounds read low 0.944 | locus YIL147C, strain SLN1, active compounds read low 0.957 | locus YJL095W, strain BCK1, active compounds read low 0.84 | locus YJL128C, strain PBS2, active compounds read low 0.89 | locus YJL157C, strain FAR1, active compounds read low 0.893 | locus YJR016C, strain ILV3, active compounds read low 0.94 | locus YJR066W, strain TOR1 (second series), active compounds read low 0.882 | locus YJR066W, strain TOR1, active compounds read low 0.93 | locus YKL048C, strain ELM1, active compounds read low 0.919 | locus YKL067W, strain YNK1, active compounds read low 0.883 | locus YKL101W, strain HSL1, active compounds read low 0.864 | locus YKL193C, strain SDS22, active compounds read low 0.942 | locus YKL203C, strain TOR2, active compounds read low 0.893 | locus YLR133W, strain CKI1, active compounds read low 0.888 | locus YLR403W, strain SFP1, active compounds read low 0.863 | locus YML070W, strain DAK1, active compounds read low 0.856 | locus YMR001C, strain CDC5, active compounds read low 0.946 | locus YMR205C, strain PFK2 (second series), active compounds read low 0.907 | locus YMR277W, strain FCP1, active compounds read low 0.94 | locus YNL006W, strain LST8, active compounds read low 0.937 | locus YNL020C, strain ARK1, active compounds read low 0.884 | locus YNL161W, strain CBK1, active compounds read low 0.946 | locus YNL183C, strain NPR1, active compounds read low 0.901 | locus YNL207W, strain RIO2, active compounds read low 0.925 | locus YNL222W, strain SSU72, active compounds read low 0.952 | locus YNL307C, strain MCK1 (second series), active compounds read low 0.891 | locus YOL078W, strain AVO1, active compounds read low 0.952 | locus YOL136C, strain PFK27, active compounds read low 0.852 | locus YOR061W, strain CKA2, active compounds read low 0.859 | locus YOR119C, strain RIO1, active compounds read low 0.938 | locus YOR231W, strain MKK1, active compounds read low 0.79 | locus YOR329C, strain SCD5, active compounds read low 0.946 | locus YPL031C, strain PHO85, active compounds read low 0.862 | locus YPL153C, strain RAD53, active compounds read low 0.893 | locus YPL204W, strain HRR25, active compounds read low 0.846 | locus YPL209C, strain IPL1, active compounds read low 0.942 | locus YPR025C, strain CCL1, active compounds read low 0.953 | locus YPR106W, strain ISR1, active compounds read low 0.943 | locus YPR111W, strain DBF20, active compounds read low 0.926 | strain NNK1, active compounds read low 0.926 | strain TSCII, active compounds read low 0.937
